# Data: PubChem BioAssay (EPA / NIEHS)
# “And” between values parts separate entries of the source, which are not always exact repeats. Equal entries are not always repeated. Inconclusive results are not listed. The source made the active and inactive calls. How the source made its calls, unless noted: active means hit-call score of the fitted dose curve at least 0.9, where 1 is the maximum; inconclusive means response in the unintended direction; inactive means score below 0.9.
# Legend:
# [1] = target: human Dopamine Transporter (DAT), SLC6A3 (gene 6531) (UniProt Q01959); assay: NVS_TR_hDAT: NovaScreen (NVS) Transporter Assay for human Dopamine Transporter (DAT) (AID 2283374);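 further: activity means loss of bound radioligand signal relative to DMSO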
# human Dopamine Transporter (DAT), SLC6A3 (gene 6531), sequence (Q01959 whole entry, looked up): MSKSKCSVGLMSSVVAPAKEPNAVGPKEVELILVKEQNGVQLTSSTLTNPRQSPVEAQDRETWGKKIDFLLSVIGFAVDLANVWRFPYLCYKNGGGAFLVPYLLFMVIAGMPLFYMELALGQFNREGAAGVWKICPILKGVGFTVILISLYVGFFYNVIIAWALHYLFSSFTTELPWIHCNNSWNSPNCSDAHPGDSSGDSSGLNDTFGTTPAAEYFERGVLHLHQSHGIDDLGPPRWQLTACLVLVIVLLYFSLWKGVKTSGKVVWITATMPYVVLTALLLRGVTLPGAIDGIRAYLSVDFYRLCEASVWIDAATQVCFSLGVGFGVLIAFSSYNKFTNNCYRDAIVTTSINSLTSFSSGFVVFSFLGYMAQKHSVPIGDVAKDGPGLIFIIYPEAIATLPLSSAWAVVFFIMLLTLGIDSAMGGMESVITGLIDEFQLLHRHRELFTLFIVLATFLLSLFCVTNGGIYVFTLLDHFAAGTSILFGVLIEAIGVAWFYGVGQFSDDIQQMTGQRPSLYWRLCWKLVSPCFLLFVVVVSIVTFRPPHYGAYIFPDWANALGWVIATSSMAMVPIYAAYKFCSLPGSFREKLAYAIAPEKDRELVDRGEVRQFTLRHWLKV
# Outline: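 Cell-free radioligand binding to extracted human DAT protein, read 1 h after dosing by filter-based scintillation counting. Loss of specific binding scored against DMSO baseline; primary screen in duplicate at 25 uM, actives then run in concentration series.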
# [2] = target: Estrogen receptor (Homo sapiens) (UniProt P03372); assay: OT_ERa_GFPERaERE_0480: Odyssey Thera (OT) 8-hour HeLa Transcription Induction Assay for Estrogen Receptor (AID 2283381; active means hit-call score of the fitted dose curve at least 0.9, where 1 is the maximum; inactive means score below 0.9)
# Estrogen receptor (Homo sapiens), sequence (P03372 whole entry, looked up): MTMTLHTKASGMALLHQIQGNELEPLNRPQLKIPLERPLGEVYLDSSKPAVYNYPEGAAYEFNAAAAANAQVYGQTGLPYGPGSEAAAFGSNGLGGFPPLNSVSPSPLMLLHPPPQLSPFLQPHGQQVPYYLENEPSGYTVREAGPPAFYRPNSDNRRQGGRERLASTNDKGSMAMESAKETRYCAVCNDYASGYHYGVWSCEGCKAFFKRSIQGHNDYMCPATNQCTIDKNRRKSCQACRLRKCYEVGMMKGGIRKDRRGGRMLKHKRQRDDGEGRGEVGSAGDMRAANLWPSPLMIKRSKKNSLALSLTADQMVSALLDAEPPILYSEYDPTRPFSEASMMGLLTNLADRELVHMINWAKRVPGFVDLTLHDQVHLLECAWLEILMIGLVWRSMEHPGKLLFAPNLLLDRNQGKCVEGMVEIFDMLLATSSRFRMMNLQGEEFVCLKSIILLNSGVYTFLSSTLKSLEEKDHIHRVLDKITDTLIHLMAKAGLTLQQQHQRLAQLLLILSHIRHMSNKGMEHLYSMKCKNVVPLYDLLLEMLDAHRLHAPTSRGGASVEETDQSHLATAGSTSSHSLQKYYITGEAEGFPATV
# Outline: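 HeLa cells expressing GFP reporter under estrogen response element, imaged 8 h after dosing. GFP induction quantified by high-content fluorescence microscopy image analysis; gain of signal fitted versus DMSO.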
# [3] = target: Estrogen receptor (Homo sapiens) (UniProt P03372); assay: OT_ERa_GFPERaERE_0120: Odyssey Thera (OT) 2-hour HeLa Transcription Induction Assay for Estrogen Receptor (AID 2283382)
# Outline: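 HeLa cells were dosed for 2 h, then GFP reporter induction was quantified by fluorescence microscopy with high-content image analysis. Gain of signal fitted against DMSO baseline.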
# [4] = target: Bile acid receptor (Homo sapiens) (UniProt Q96RI1); assay: OT_FXR_FXRSRC1_0480: Odyssey Thera (OT) 8-hour HEK293T Protein-Complementation Assay for Farnesoid X receptor/SRC-1 Co-activator (AID 2283383)
# Bile acid receptor (Homo sapiens), sequence (Q96RI1 whole entry, looked up, the tested form may be a part): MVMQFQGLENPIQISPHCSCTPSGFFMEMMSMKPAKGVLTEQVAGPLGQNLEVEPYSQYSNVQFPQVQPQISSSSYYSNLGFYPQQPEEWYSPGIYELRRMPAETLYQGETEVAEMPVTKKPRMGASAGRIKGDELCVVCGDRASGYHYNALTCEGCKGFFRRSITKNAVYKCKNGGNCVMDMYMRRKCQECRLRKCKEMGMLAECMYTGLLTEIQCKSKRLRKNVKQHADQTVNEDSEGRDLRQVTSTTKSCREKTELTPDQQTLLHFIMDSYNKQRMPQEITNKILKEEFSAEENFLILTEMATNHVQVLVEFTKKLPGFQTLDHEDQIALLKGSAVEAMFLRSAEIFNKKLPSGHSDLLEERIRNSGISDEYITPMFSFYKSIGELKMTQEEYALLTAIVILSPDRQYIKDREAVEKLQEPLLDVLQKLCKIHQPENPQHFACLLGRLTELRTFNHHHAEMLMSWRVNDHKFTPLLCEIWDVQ
# Outline: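 HEK293T protein-fragment complementation assay: FXR and SRC-1 coactivator are fused to reporter fragments, and their interaction restores a fluorescent reporter. Readout was taken 8 h after dosing, with gain of signal fit relative to DMSO.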
# [5] = target: Bile acid receptor (Homo sapiens) (UniProt Q96RI1); assay: OT_FXR_FXRSRC1_1440: Odyssey Thera (OT) 24-hour HEK293T Protein-Complementation Assay for Farnesoid X receptor/SRC-1 Co-activator (AID 2283384)
# Outline: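 HEK293T cells, 24 h after chemical dosing. FXR–SRC-1 coactivator interaction read as fluorescence from protein-fragment complementation of a split reporter. Gain of signal fitted against DMSO baseline.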
# [6] = target: Retinoic acid receptor RXR-alpha (Homo sapiens) (UniProt P19793); assay: OT_NURR1_NURR1RXRa_0480: Odyssey Thera (OT) 8-hour HEK293T Protein Complementation Assay for Nurr1/retinoid X receptor (RXR) (AID 2283385)
# Retinoic acid receptor RXR-alpha (Homo sapiens), sequence (P19793 whole entry, looked up, the tested form may be a part): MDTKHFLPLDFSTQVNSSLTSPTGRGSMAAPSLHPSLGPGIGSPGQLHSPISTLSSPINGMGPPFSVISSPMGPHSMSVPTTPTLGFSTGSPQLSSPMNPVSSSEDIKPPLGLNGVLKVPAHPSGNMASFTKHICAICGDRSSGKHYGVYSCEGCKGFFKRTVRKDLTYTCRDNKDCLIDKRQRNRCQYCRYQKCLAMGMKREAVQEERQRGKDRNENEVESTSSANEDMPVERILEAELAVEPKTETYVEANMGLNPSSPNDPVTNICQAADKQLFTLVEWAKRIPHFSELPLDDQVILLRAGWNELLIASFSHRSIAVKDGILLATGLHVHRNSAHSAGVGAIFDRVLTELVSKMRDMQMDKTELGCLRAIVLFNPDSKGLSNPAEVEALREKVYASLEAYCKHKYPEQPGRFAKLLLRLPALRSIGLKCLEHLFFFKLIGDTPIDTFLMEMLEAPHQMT
# Outline: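 HEK293T cells expressing Nurr1 and RXRα fused to reporter fragments (protein-fragment complementation); fluorescence measured 8 h after dosing. Gain of signal fitted relative to DMSO.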
# [7] = target: Peroxisome proliferator-activated receptor gamma (Homo sapiens) (UniProt P37231); assay: OT_PPARg_PPARgSRC1_0480: Odyssey Thera (OT) 8-hour Protein-Complementation Assay for Peroxisome Proliferator-activated Receptor Gamma / SRC-1 Co-activator (AID 2283387);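 further: nuclear to cytoplasmic split Venus YFP fluorescence ratio reporting PPARg SRC-1 interaction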
# Peroxisome proliferator-activated receptor gamma (Homo sapiens), sequence (P37231 whole entry, looked up, the tested form may be a part): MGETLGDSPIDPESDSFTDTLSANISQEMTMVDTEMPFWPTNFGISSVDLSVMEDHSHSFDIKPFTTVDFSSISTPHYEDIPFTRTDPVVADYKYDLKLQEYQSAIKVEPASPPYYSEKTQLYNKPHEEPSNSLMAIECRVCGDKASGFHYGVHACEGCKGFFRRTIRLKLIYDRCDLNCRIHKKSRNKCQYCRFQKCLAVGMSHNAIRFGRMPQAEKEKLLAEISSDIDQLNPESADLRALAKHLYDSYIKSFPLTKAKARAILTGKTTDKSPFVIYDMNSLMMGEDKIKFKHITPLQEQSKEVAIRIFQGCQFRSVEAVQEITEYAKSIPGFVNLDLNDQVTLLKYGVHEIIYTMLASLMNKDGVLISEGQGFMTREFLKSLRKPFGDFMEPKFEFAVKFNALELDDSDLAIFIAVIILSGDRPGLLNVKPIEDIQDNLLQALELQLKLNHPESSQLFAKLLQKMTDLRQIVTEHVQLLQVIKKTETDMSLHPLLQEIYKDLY
# Outline: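 HEK293T transiently transfected with PPARg and SRC-1 fused to Venus YFP fragments, compounds 8 h at 37C. Fixed, Draq5-stained cells imaged; nuclear/cytoplasmic 488 nm fluorescence ratio over at least 350 cells per image; gain fitted versus DMSO.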
# [8] = target: Peroxisome proliferator-activated receptor gamma (Homo sapiens) (UniProt P37231); assay: OT_PPARg_PPARgSRC1_1440: Odyssey Thera (OT) 24-hour Protein-Complementation Assay for Peroxisome Proliferator-activated Receptor Gamma/ SRC-1 Co-activator (AID 2283388)
# Outline: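 Cells carrying the PPARg/SRC-1 fragment-complementation reporter receive compound for 24 hours, are fixed and counterstained with Draq5, then imaged. Increased nuclear relative to cytoplasmic YFP fluorescence above DMSO baseline indicates binding activity.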
# [9] = CEETOX_H295R_11DCORT: CeeTox H295R High-throughput Steroidogenesis Assay for 11-Deoxycortisol (11DCORT) (AID 2283432; active means hit-call score of the fitted dose curve at least 0.9, where 1 is the maximum; inactive means score below 0.9;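 on AC50: 11-deoxycortisol secreted into the medium measured by LC-MS/MS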); conditions: actives raise or lower the signal
# Outline: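 H295R cells prestimulated 48 h with 10 uM forskolin, then exposed 48 h to chemical in 0.1% DMSO. 11-Deoxycortisol in medium quantified by HPLC-MS/MS after MTBE extraction; bidirectional fit versus DMSO. MTT viability read in same wells.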
# [10] = CEETOX_H295R_OHPREG: CeeTox H295R High-throughput Steroidogenesis Assay for OH-Pregnenolone (OHPREG) (AID 2283434; active means hit-call score of the fitted dose curve at least 0.9, where 1 is the maximum; inactive means score below 0.9); conditions: actives raise or lower the signal
# Outline: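 Human adrenal H295R cells were prestimulated 48 h with 10 uM forskolin, then exposed 48 h to chemical in 0.1% DMSO. Medium 17alpha-hydroxypregnenolone was quantified by HPLC-MS/MS after MTBE extraction; bidirectional fitting versus DMSO baseline.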
# [11] = CEETOX_H295R_OHPROG: CeeTox H295R High-throughput Steroidogenesis Assay for OH-Progesterone (OHPROG) (AID 2283435; active means hit-call score of the fitted dose curve at least 0.9, where 1 is the maximum; inactive means score below 0.9); conditions: actives raise or lower the signal
# Outline: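 H295R adrenal cells prestimulated 48 h with 10 uM forskolin, then exposed 48 h to chemical (0.1% DMSO final). 17alpha-hydroxyprogesterone in medium quantified by HPLC-MS/MS; bidirectional fit versus DMSO, with MTT viability measured in the same wells.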
# [12] = target: human Norepinephrine Transporter (NET), SLC6A2 (gene 6530) (UniProt P23975); assay: NVS_TR_hNET: NovaScreen (NVS) Transporter Assay for human Norepinephrine Transporter (NET) (AID 2283377);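 further: cell-free membrane protein extracted from CHO cells expressing human NET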
# Outline: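 Radioligand binding to human NET in cell-free CHO-derived protein preparations, read by filter-based scintillation counting 1 hour after dosing. Loss of signal versus DMSO baseline indicated displacement; primary screening in duplicate at 25 uM, actives then titrated.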
# [13] = target: Retinoic acid receptor RXR-alpha (Homo sapiens) (UniProt P19793); assay: OT_NURR1_NURR1RXRa_1440: Odyssey Thera (OT) 24-hour HEK293T Protein Complementation Assay for Nurr1/retinoid X receptor (RXR) (AID 2283386)
# Outline: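 HEK293T protein-fragment complementation of Nurr1 and RXRα fused to reporter fragments; compounds 24 h. Fluorescence gain from reconstituted reporter fitted versus DMSO.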
# [14] = target: human Serotonin Transporter (SERT), SLC6A4 (gene 6532) (UniProt P31645); assay: NVS_TR_hSERT: NovaScreen (NVS) Transporter Assay for human Serotonin Transporter (SERT) (AID 2283372)
# Outline: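 Radioligand binding to native SERT in human platelet membranes, read by filter-based scintillation counting 1 h after dosing. Primary screen in duplicate at 25 uM; actives followed up in concentration series; loss of signal versus DMSO baseline.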
# [15] = target: rat Serotonin Transporter (SERT), Slc6a4 (gene 25553) (UniProt P31652); assay: NVS_TR_rSERT: NovaScreen (NVS) Transporter Assay for rat Serotonin Transporter (SERT) (AID 2283375)
# rat Serotonin Transporter (SERT), Slc6a4 (gene 25553), sequence (P31652 whole entry, looked up): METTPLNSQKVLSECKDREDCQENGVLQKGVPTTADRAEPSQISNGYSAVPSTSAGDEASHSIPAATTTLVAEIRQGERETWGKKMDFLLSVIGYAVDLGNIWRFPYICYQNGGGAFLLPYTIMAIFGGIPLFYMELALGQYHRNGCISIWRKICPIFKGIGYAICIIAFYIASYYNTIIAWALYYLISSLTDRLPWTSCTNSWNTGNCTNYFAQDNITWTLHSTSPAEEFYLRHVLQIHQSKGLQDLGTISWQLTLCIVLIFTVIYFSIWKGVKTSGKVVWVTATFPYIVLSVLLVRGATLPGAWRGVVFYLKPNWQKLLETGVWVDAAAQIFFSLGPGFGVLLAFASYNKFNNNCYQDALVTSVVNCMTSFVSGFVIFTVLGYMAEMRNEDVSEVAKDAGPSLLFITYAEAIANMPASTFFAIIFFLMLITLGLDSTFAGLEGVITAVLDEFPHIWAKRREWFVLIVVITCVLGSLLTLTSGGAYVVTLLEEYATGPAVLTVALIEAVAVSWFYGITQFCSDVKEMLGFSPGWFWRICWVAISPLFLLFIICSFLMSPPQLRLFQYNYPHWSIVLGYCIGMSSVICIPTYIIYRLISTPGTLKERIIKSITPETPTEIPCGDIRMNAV
# Outline: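 Using rat forebrain membrane SERT, test chemicals compete with a radioligand for 1 hour, and bound counts are taken by filter-based scintillation. Screening starts at 25 uM in duplicate, followed by concentration series for actives.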
# [16] = target: Estrogen receptor beta (Homo sapiens) (UniProt Q92731); assay: OT_ER_ERbERb_1440: Odyssey Thera (OT) 24-hour HEK293T Protein-Complementation Assay for Estrogen Receptor-beta/-beta Homodimer (AID 2283380);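 further: fluorescence gain from ER beta LBD homodimer complementation read by laser scanning cytometry; scored as signal increase over DMSO baseline for both agonists and antagonists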
# Estrogen receptor beta (Homo sapiens), sequence (Q92731 whole entry, looked up, the tested form may be a part): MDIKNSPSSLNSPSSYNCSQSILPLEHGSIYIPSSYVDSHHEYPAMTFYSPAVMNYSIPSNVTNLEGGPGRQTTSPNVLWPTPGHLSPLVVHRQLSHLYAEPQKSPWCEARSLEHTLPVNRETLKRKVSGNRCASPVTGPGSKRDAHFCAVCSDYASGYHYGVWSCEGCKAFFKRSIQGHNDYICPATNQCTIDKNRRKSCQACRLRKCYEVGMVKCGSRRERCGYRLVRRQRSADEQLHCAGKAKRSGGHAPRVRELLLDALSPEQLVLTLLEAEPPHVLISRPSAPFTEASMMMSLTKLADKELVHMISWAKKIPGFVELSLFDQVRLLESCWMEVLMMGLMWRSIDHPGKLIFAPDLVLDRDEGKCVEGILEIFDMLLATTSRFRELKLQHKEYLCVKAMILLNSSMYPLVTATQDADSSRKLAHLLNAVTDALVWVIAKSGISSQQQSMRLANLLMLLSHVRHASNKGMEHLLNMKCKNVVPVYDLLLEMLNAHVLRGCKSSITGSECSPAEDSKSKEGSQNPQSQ
# Outline: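 HEK293T cells stably expressing human ER-beta LBD (aa 310-547) PCA homodimer pair, dosed 24 h; formaldehyde-fixed, Draq5-stained. Readout: increase in nuclear (agonist) or nuclear plus cytoplasmic (antagonist) fluorescence intensity versus DMSO, gain-of-signal fitting.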
# [17] = target: Norway rat Vesicular Monoamine Transporter (VMAT2), neurotransmitter transporter, Slc18a2 (gene 25549) (UniProt Q01827); assay: NVS_TR_rVMAT2: NovaScreen (NVS) Transporter Assay for Norway rat Vesicular Monoamine Transporter (VMAT2), neurotransmitter transporter (AID 2283376);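 further: actives lower the bound radioligand signal below the DMSO level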
# Outline: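 Rat forebrain tissue preparation used in a cell-free radioligand binding format; displacement read by filter-based scintillation counting 1 hour after dosing. Primary screen in duplicate at 25 uM, actives then run in concentration series; loss of signal versus DMSO baseline.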
# [18] = target: Agonist Androgen Response Element (ARE), AR (gene 367) (UniProt P10275); assay: OT_AR_ARELUC_AG_1440: Odyssey Thera (OT) 24-hour CHO-K1 Luciferase Assay for Agonist Androgen Response Element (ARE) (AID 2283379)
# Agonist Androgen Response Element (ARE), AR (gene 367), sequence (P10275 whole entry, looked up): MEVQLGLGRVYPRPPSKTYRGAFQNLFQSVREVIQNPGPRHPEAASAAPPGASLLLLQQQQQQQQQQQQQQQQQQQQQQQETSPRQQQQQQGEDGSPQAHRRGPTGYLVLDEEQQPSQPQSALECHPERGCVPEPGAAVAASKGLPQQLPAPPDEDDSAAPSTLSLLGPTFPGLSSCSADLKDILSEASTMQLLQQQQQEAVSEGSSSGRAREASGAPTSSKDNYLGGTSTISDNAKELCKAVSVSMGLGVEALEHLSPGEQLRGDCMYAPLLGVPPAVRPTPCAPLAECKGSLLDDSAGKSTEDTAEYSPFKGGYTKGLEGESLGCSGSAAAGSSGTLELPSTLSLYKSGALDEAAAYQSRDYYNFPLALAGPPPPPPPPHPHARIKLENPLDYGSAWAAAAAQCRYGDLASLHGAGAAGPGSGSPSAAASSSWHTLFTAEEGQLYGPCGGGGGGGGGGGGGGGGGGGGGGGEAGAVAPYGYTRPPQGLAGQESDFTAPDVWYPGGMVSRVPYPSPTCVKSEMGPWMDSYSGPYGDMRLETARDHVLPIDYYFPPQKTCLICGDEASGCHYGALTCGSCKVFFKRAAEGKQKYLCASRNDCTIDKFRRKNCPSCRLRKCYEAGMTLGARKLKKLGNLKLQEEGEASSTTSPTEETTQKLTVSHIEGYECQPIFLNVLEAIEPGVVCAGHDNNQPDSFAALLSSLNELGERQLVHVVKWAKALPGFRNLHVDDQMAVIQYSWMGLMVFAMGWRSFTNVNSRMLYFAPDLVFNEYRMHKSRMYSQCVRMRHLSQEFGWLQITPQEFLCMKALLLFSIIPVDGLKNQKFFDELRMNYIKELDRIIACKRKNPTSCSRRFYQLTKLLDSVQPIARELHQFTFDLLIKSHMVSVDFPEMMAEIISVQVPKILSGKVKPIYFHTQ
# Outline: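 Seed CHO-K1 cells; dose compounds for 24 h; add D-luciferin plus ATP in PBS; read luminescence. Signal increase relative to vehicle defines agonist activity, with at least 3 replicate wells per sample.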
# [19] = system: rat Norepinephrine Transporter (NET), gene 83511; assay: NVS_TR_rNET: NovaScreen (NVS) Transporter Assay for rat Norepinephrine Transporter (NET) (AID 2283373)
# Outline: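 Rat forebrain membranes; radioligand binding measured by filter-based scintillation counting 1 hour after dosing. Loss of specific binding versus DMSO baseline scored; primary screen in duplicate at 25 uM, actives followed up in concentration series.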
smiles,measurement,setting,value
CCN(CC)C(=O)SCc1ccc(Cl)cc1,AC50,[1],7.71 µM (active)
same,outcome,[2],inactive
same,outcome,[3],inactive
same,AC50,[4],40 µM (active)
same,outcome,[5],inactive
same,outcome,[6],inactive
same,outcome,[7],inactive
same,outcome,[8],inactive
same,AC50,[9],24.6 µM (active)
same,AC50,[10],19.3 µM (active)
same,outcome,[11],inactive
O=S(=O)(O)C(F)(F)C(F)(F)C(F)(F)C(F)(F)C(F)(F)C(F)(F)C(F)(F)C(F)(F)F,outcome,[12],inactive
same,outcome,[6],inactive
same,outcome,[13],inactive
same,outcome,[7],inactive
same,outcome,[8],inactive
CC(C)N(C(=O)COc1nnc(C(F)(F)F)s1)c1ccc(F)cc1,AC50,[14],7.81 µM (active)
same,AC50,[1],13.6 µM (active)
same,AC50,[15],8.58 µM (active)
same,outcome,[16],inactive
same,outcome,[2],inactive
same,outcome,[3],inactive
same,outcome,[4],inactive
same,outcome,[5],inactive
same,outcome,[6],inactive
same,outcome,[13],inactive
same,outcome,[7],inactive
same,outcome,[8],inactive
same,outcome,[9],inactive
same,outcome,[10],inactive
same,outcome,[11],inactive
CC1(C)C(C=C(Cl)Cl)C1C(=O)OC(C#N)c1ccc(F)c(Oc2ccccc2)c1 (stereo not given),AC50,[1],2.03 µM (active)
same,outcome,[16],inactive
same,outcome,[2],inactive
same,outcome,[3],inactive
same,outcome,[6],inactive
same,outcome,[7],inactive
same,outcome,[8],inactive
same,outcome,[9],inactive
same,outcome,[10],inactive
same,outcome,[11],inactive
CCCN(CCOc1c(Cl)cc(Cl)cc1Cl)C(=O)n1ccnc1,AC50,[14],2.17 µM (active)
same,AC50,[1],6.06 µM (active)
same,AC50,[15],3.82 µM (active)
same,AC50,[17],7.49 µM (active)
same,AC50,[12],5.14 µM (active)
same,outcome,[16],inactive
same,AC50,[4],11.7 µM (active)
same,AC50,[5],12.4 µM (active)
same,AC50,[6],11.9 µM (active)
same,outcome,[13],inactive
same,outcome,[7],inactive
same,outcome,[8],inactive
same,AC50,[9],0.374 µM (active)
same,AC50,[10],0.159 µM (active)
same,outcome,[11],inactive
C#CCN1C(=O)COc2cc(F)c(N3C(=O)C4=C(CCCC4)C3=O)cc21,outcome,[18],inactive
same,outcome,[16],inactive
same,outcome,[2],inactive
same,outcome,[3],inactive
same,outcome,[6],inactive
same,outcome,[13],inactive
same,outcome,[7],inactive
same,outcome,[8],inactive
same,outcome,[9],inactive
same,outcome,[10],inactive
same,outcome,[11],inactive
CCCN(CCC)c1c([N+](=O)[O-])cc(C(F)(F)F)cc1[N+](=O)[O-],AC50,[1],25 µM (active)
same,outcome,[18],inactive
same,outcome,[2],inactive
same,outcome,[3],inactive
same,AC50,[4],30.7 µM (active)
same,outcome,[5],inactive
same,outcome,[6],inactive
same,outcome,[13],inactive
same,outcome,[7],inactive
same,outcome,[8],inactive
same,outcome,[10],inactive
same,outcome,[11],inactive
CCOC1Oc2ccc(OS(C)(=O)=O)cc2C1(C)C (stereo not given),outcome,[18],inactive
same,outcome,[16],inactive
same,AC50,[2],55.4 µM (active)
same,AC50,[3],53.4 µM (active)
same,outcome,[6],inactive
same,outcome,[13],inactive
same,outcome,[7],inactive
same,outcome,[8],inactive
Oc1cc(Cl)ccc1Oc1ccc(Cl)cc1Cl,AC50,[19],13.7 µM (active) [middle of 4 runs]
same,AC50,[1],21.3 µM (active) [middle of 4 runs]
same,AC50,[12],585 nM (active) [middle of 4 runs]
same,outcome,[16],inactive
same,AC50,[4],11.9 µM (active)
same,AC50,[5],12 µM (active)
same,AC50,[6],11.9 µM (active) and 11.6 µM (active)
same,outcome,[7],inactive
same,outcome,[8],inactive
same,outcome,[9],inactive
same,outcome,[10],inactive
same,outcome,[11],inactive
N#Cc1c(Cl)c(Cl)c(Cl)c(C#N)c1Cl,outcome,[14],inactive
same,AC50,[15],8.2 µM (active)
same,AC50,[16],0.338 µM (active)
same,outcome,[2],inactive
same,outcome,[3],inactive
same,AC50,[6],0.0765 µM (active)
same,outcome,[7],inactive
same,outcome,[8],inactive
same,outcome,[9],inactive
same,outcome,[10],inactive
same,outcome,[11],inactive
